A selection: hits, their analogues and other compounds. The true share with any hit is near 10%.
ALDH1A1 inh – qHTS Assay for Inhibitors of Aldehyde Dehydrogenase 1 (ALDH1A1); Purified ALDH1A1, NADH fluorescence, propionaldehyde substrate; Potency, µM (highest dose often 75.3 µM), for inactives: at the highest dose activity, negative = inhibition, most hits filed as inhibitors; 220,000 tested, 7.3% active; AID 1030, 2008;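 note: potency is the fitted concentration of half-maximal effect; plate controls were no enzyme wells and a reference inhibitor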
Target sequence (P00352 whole entry, looked up): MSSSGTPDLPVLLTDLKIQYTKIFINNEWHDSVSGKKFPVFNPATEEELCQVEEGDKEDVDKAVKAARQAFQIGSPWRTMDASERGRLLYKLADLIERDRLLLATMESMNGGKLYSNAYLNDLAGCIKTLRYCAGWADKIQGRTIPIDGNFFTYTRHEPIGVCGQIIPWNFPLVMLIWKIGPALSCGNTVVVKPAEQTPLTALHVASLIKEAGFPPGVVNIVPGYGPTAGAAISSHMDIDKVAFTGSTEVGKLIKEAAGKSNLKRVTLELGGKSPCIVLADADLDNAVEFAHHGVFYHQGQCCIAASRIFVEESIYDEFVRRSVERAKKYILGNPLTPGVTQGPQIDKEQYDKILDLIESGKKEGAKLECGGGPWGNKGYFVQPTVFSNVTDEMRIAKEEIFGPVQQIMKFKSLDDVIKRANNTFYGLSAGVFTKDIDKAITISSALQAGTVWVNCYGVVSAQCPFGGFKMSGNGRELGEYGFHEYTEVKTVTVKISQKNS
KinaseGlo FLuc – Counterscreen for Luciferase (Kinase-Glo TM) Inhibition | 200,000 tested, 0.28% active | AID 1379, 2008 | Kinase-Glo luciferase, ATP luminescence, 8 min | Potency, µM (doses to about 38.3 µM), for the others: top-dose activity change, negative = inhibition, usual class: inhibitors | Luciferin 4-monooxygenase (Photuris pensylvanica), Q27757; active = well fitted inhibition curve with a large enough effect; inconclusive = small, poorly fitted or top-dose-only effect; note: potency is the fitted concentration of half-maximal effect; nearly all actives have a fitted effect of over 60% in size
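Luminescence was the read-out, taken after 8-minute incubation at ambient temperature. Luciferase turned over luciferin with 10 uM ATP in imidazole pH 7.2 buffer containing KCl, MgCl2, Tween 20 and BSA.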
LMNA splice mod – qHTS Assay for Modulators of Lamin A Splicing; HeLa LMNA splicing GFP/RFP minigene ratio, 48 h; Potency, µM (doses to about 46.1 µM), without a hit: at the highest dose ratio change, negative = inhibition, most hits filed as inhibitors; 200,000 tested, 0.01% active; AID 1487, 2009; active = well fitted inhibition curve with a large enough effect in the signal ratio, with a control signal flat, not every such curve was filed as active; inconclusive = small, poorly fitted or top-dose-only effect, or effect the other way, or a change in a side signal; the % refers to the signal ratio; note: potency is the fitted concentration of half-maximal effect
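S3 HeLa stable clones carrying a lamin A-EGFP splicing minigene plus DsRed2 were seeded at 600 cells/well in Opti-MEM with 2% FBS, pin-dosed and incubated 48 h at 37°C. Acumen cytometry (488 nm) gave the GFP/RFP total-intensity ratio.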
IMPase cell inh – qHTS Assay for Identifying the Cell-Membrane Permeable IMPase Inhibitors. inhibition (IP1 accumulation), % at 46.1 µM. AID 901, 2007. Inositol monophosphatase 1 (Rattus norvegicus), P97697. CHO-M1 cells, IP1 accumulation, HTRF TR-FRET ratio. 120,000 tested, under 10 active; active = well fitted curve in the direction sought with a large enough effect in the signal ratio, not every such curve was filed as active; inconclusive = small, poorly fitted or top-dose-only effect, or a change in a side signal; inactive = no such curve, though single readings can be large or run the other way; the % refers to the signal ratio;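 note: cells stimulated with carbachol in lithium chloride buffer; plate controls were DMSO basal wells for no effect and reference inhibitor wells for full effect; higher means more IMPase inhibition seen as more IP1 and lower FRET ratio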
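Carbachol-driven Gq signalling in CHO-M1 cells (2000/well) generates IP1. Compounds that block IMPase raise IP1 and so reduce the FRET signal from Eu-anti-IP1 and d2-IP1 after a 10 min room-temperature lysis.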
HPGD block – qHTS Assay for Inhibitors of HPGD (15-Hydroxyprostaglandin Dehydrogenase). 15-hydroxyprostaglandin dehydrogenase [NAD(+)] (Homo sapiens), P15428. purified HPGD, NADH fluorescence kinetic, PGE2 substrate. Potency, µM, for inactives: top-dose activity change, negative = inhibition, hits mostly inhibitors. 150,000 tested, 4.3% active. AID 894, 2007; note: potency is the fitted concentration of half-maximal effect
Target sequence (P15428 whole entry, looked up): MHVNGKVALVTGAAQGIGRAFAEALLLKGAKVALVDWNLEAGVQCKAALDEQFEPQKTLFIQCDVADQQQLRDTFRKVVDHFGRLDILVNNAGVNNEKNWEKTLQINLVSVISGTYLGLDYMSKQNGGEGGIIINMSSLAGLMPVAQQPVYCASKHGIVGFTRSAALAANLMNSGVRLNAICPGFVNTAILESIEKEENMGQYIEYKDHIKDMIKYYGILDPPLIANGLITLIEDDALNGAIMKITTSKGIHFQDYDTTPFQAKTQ
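20 nM HPGD preincubated 15 min at room temperature with compound in 50 mM Tris-HCl pH 8, 0.01% Tween 20. Started with 1 mM NAD+ and 30 uM prostaglandin E2; NADH fluorescence (360/450 nm) read 5 times over 30-s intervals, last minus first.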
PNC inhibitor – High Content Assay for Compounds that inhibit the Assembly of the Perinucleolar Compartment. activity change (PNC), negative = inhibition, % at 10 µM. PC3M PTB-GFP, PNC prevalence imaging, 16 h; hits give low values. 140,000 tested, 3.1% active;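 active = readout at or below -70, meaning at least 70% loss of cells showing the perinucleolar compartment, a nuclear body marking cancer cells; inconclusive = readout between -30 and a set limit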;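 note: plate controls were DMSO wells for no effect and camptothecin positive control wells for full effect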
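Compounds are pinned in duplicate onto adhered PC3M cells stably expressing GFP-tagged PTB and incubated 16 h at 37 C. Cells are then fixed, nuclei stained with Hoechst, and PNC-positive cells counted.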
Starred values were filed as active, the others as inactive; ? = inconclusive; . = not tested or not shown; [ ] = another dose, or the depositor's remark. Unless noted, calls come from the whole dose curve; as a rule, active = well fitted inhibition curve with a large enough effect (not every such curve was filed as active); inconclusive = small, poorly fitted or top-dose-only effect, or another doubt; inactive = no such curve, though single readings can be large or run the other way. Unless noted, % is set by controls: 0 for no effect and ±100 for the full control effect.

SMILES | ALDH1A1 inh | KinaseGlo FLuc | LMNA splice mod | IMPase cell inh | HPGD block | PNC inhibitor
COc1cc2ncc3c(-c4ccc(C)cc4)nn(-c4ccc(F)cc4F)c3c2cc1OC | . | . | 3%[46 µM] | . | . | .
COc1cc(C(C2=C(O)CC(C)(C)CC2=O)C2C(=O)CC(C)(C)CC2=O)cc(OC)c1OC (centres undefined) | ? | 2% | . | . | . | .
CCCCNC(=O)CNC(=S)N(Cc1ccc(C)cc1)Cc1ccco1 | 32µM* | 6% | . | . | . | .
CCOc1ccccc1NC(=O)c1sc2nc3n(c(=O)c2c1C)CCCCC3 | . | . | -10%[46 µM] | . | . | .
CC(C)COc1ccc(C(=O)Nc2scc(-c3ccc(Br)cc3)c2C(=O)OC(C)C)cc1 | . | . | . | -2 | . | .
CSc1ccccc1-n1nnnc1SCc1ccccc1 | 7.1µM* | 0% | ? | 13 | -30% | ?
CCCCn1c(SCc2ccc(Cl)cc2)nc2c1c(=O)[nH]c(=O)n2C | 28µM* | -3% | 20% | -4 | ? | -13
COc1ccc(C(=O)N/N=C\c2coc3ccccc3c2=O)cc1 | 3.5µM* | . | . | . | . | .
N/C(=N\OC(=O)c1cccc([N+](=O)[O-])c1)c1ccccn1 | ? | 13µM* | -12%[46 µM] | . | . | .
C/C(CCN1CCc2nc(-c3ccccc3)c(-c3ccccc3)cc2C1)=N\O[C@@H](C)CN1CCCCc2nc(C)c(C)cc21 | -11%[13.5 µM] | . | . | . | . | .
Cc1c(Cl)cccc1NC(CC(=O)c1ccccc1)C(=O)OCC(=O)c1cccs1 (centres undefined) | 1% | . | -8% | -4 | . | -10
CCOC(=O)c1sc(NS(=O)(=O)c2ccccc2)nc1C | -14% | -3% | 4% | 6 | -12% | ?
CCOC(=O)C1(CCCc2ccccc2)CCN(C(=O)CCOC)CC1 | 0.45µM* | . | . | . | . | .
O=C(COc1ccccc1)N1CCN(c2ccc([N+](=O)[O-])c(N3CCCCC3)c2)CC1 | 10µM* | -2% | 6% | 4 | -15% | 22
Cc1ccc(NC(=O)Cn2cnc3c2c(=O)n(C)c(=O)n3C)cc1C | . | . | 14%[46 µM] | . | . | .
COc1cc(C2NC(C(=O)O)CS2)ccc1OCc1ccccc1C#N (centres undefined) | 8.9µM* | -23% | 6% | 6 | -17% | -6
Cc1nn(S(=O)(=O)c2ccc(C(C)C)cc2)c(C)c1S(=O)(=O)N1CCCCC1 | . | . | 4%[46 µM] | . | . | .
Cc1cc[n+](-c2[nH]c(=O)sc2/C=N/N=C(\[O-])c2ccccc2)cc1 | 13µM* | . | . | . | . | .
CCc1nc(NCCN2CCOCC2)c2oc3ccccc3c2n1 | 0.89µM* | -3% | 6% | 1 | -16% | ?
Cc1ccccc1-n1nnnc1SC(C)C(=O)NC1CCCc2ccccc21 (centres undefined) | 4.5µM* | 2% | -14% | 7 | -12% | 40
COc1ccc(OC)c(NC(=O)CSc2nnc(CNC(=O)c3ccco3)o2)c1 | 10µM* | -1% | 4% | -6 | -16% | -16
COc1ccccc1CN1CCCC2(CCNCC2)C1 | 9% | -7% | . | . | -10% | .
O=C(c1ccc2c(c1)OCO2)C1CCCN(C(=O)NCc2ccccc2)C1 (centres undefined) | -8% | 2% | ? | . | . | .
COc1ccc(NC(=O)CN2CCC(C)CC2)c([N+](=O)[O-])c1 | ? | -2% | -15% | 12 | -9% | 19
Clc1ccc(C[n+]2csc3ccccc32)cc1 | 2.8µM* | -4% | 8% | . | 16µM* | 21
SMILES | ALDH1A1 inh | KinaseGlo FLuc | LMNA splice mod | IMPase cell inh | HPGD block | PNC inhibitor
N#Cc1cnn(-c2nc(SCc3ccccc3)nc3sc4c(c23)CCCC4)c1N | 8.9µM* | 1% | 19% | 6 | -24% | 16
CCOCCCNC(=O)/C(C#N)=C/c1cc(OC)c(O)c([N+](=O)[O-])c1 | 13µM* | 1% | . | . | . | .
Cc1cc(C)c(C#N)c(SCC(=O)NC(C)(C)C)n1 | 13% | 2% | -18% | -5 | -6% | ?
NC(=O)C1CCCN(C(=S)NCc2ccc3c(c2)OCO3)C1 (centres undefined) | 25µM* | -2% | . | . | . | .
O=C(c1ccccc1)C1C(=O)c2ccccc2C1=O | -6% | -4% | 12% | 7 | -6% | -29
O=C(COc1ccc(F)cc1)NC1CC(=O)N(c2ccc3c(c2)OCCO3)C1 (centres undefined) | . | . | 7%[46 µM] | . | . | .
CCOC(=O)c1c(N2C(=O)C3C4C=CC(O4)C3C2=O)sc2c1CCCC2 (centres undefined) | 2.2µM* | -3% | -11% | 2 | 16µM* | -23
CCCCOC(=O)c1ccc(NC(=O)C2(c3cccs3)CCOCC2)cc1 | . | . | 32%[46 µM] | . | . | .
COc1ccc(S(=O)(=O)n2nc(-c3ccc(Cl)cc3)cc2N)cc1OC | 89µM* | 0% | -19% | 0 | -19% | -7
Cc1nc2ccccn2c1C(=O)NCc1cccnc1 | 2% | -2% | 7% | -8 | -5% | -85*
COc1ccc2c(c1OC)C(Cc1ccccc1)N1CCc3cc4c(cc3C1=C2)OCO4 (centres undefined) | ? | -19% | . | 14 | ? | .
O=C(O)CCSC1=NCCN1 | ? | -4%[7.66 µM] | . | . | -3% | .
N#C/C(=C(/O)CN1CCN(c2ccccc2F)CC1)c1nc(-c2ccc(Cl)cc2)cs1 | 15% | 0% | 0% | -1 | -9% | 2
O=C1CN(CC(=O)N2CCOCC2)c2ccccc2O1 | 9.5µM* | -1% | 2% | 11 | -6% | -118*
Cc1ccc(C(C2C(=O)CC(C)(C)CC2=O)C2C(=O)CC(C)(C)CC2=O)s1 | 7.1µM* | -1% | ? | -2 | 2.8µM* | -11
CCOC(=O)c1c(-c2ccccc2)oc2ccc(O)c(CN3CCN(C)CC3)c12 | ? | -1% | ? | . | 2% | -114*
Cc1ccc(/C=C(/NC(=O)c2ccccc2)C(=O)NCCc2c[nH]c3ccccc23)o1 | 28µM* | -1% | 7% | 1 | -23% | -29
CC#CCN1c2ccccc2[C@]23C[C@@H](C(=O)OC)N(S(=O)(=O)c4ccc(Br)cc4)C2=NC(C(=O)OC)=C(C(=O)OC)[C@H]13 | 7%[13.5 µM] | 1%[7.66 µM] | 1%[9.22 µM] | . | -2% | .
O=C(c1cccc(F)c1)N1CCN(c2ccc([N+](=O)[O-])c(N3CCOCC3)c2)CC1 | 7.9µM* | 0% | 2% | . | -10% | -25
Cc1ccc(S(=O)(=O)NCC2CCC(C(=O)NCc3ccco3)CC2)cc1 (centres undefined) | 2.8µM* | 0% | 15% | 13 | -16% | 8
O=C(CCNS(=O)(=O)c1ccc2c(c1)CCCC(=O)N2)NCc1ccccc1Cl | . | . | 9%[46 µM] | . | . | .
COc1cccc(NC(=S)/C(=C(\[O-])c2ccc(OC(F)F)cc2)[n+]2ccccc2)c1 | 20µM* | -3% | -3%[46 µM] | . | . | .
COCCNC(=O)/C(C#N)=C/c1ccc(N2CCOCC2)o1 | 32µM* | 0% | -5% | . | ? | 47
Cc1ccc(S(=O)(=O)NCCCCCC(=O)Nc2ccccn2)cc1 | 22µM* | -2% | -12% | 6 | -3% | 16
CC/C=C\C/C=C\C/C=C\C/C=C\C/C=C\C/C=C\CCC(=O)O | 22µM* | -1% | . | . | -7% | .
